Screening data deposited in PubChem BioAssay by National Center for Advancing Translational Sciences (NCATS).
Pf Dd2 inh: Plasmodium falciparum Dd2 growth inhibition; P. falciparum Dd2 growth, SYBR Green, 72 h; Potency, µM (titrated, usually from 28.9 µM), actives largely listed as inhibitors; 120,000 tested, 4.3% active; AID 1347417; active = well fitted inhibition curve with a large enough effect; also: nearly all actives have a fitted effect of over 65% in size
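Readout: SYBR Green fluorescence, 485 nm excitation, 535 nm emission, after ~16 h lysis at 37C. Before that, Dd2-infected red cells (2.5% hematocrit) grew 72 h with compound, 29 uM top final concentration.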
Of the large screens only hits and unclear results are named; the others gave an inactive call. The entries come from a sample that favours hits as a whole.

COc1ccccc1N1CCN(C(=O)C[C@@H]2CCNC[C@@H]2Cc2cc(COc3ccccc3)on2)CC1	none
COC(=O)[C@H](Cc1ccccc1)NC1CCN(c2cccc(NC(=O)CC3CCCC3)c2)CC1	none
COc1cncc(NC(=O)C2=NO[C@@H]3CN(Cc4sccc4C)C[C@H]23)c1	none
COc1ccccc1CC(=O)N1CCCc2ncc(C(=O)NC(c3ccccc3)c3ccccc3)cc21	none
COc1cccc(NC(=O)c2cnc3c(c2)N(Cc2ccccc2)CCC3)c1	none
c1ccc(Cc2noc(CCn3ccnc3-c3ccncc3)n2)cc1	none
COc1ccc(CN2C(=O)[C@@H]3C[C@@H](CN3C3CCN(C)CC3)Oc3ccccc32)cc1	Pf Dd2 inh 10µM
CCNC(=O)N1CCc2c(c(-c3nncn3-c3ccccc3)nn2C)C1	none
COc1ccc(NC(=O)c2cnc3c(c2)N(C(=O)Cc2ccc(C(C)C)cc2)CCC3)cc1OC	none
COc1ccc(-c2nn3c(-c4ccccc4C)nnc3c3ccccc23)cc1	Pf Dd2 inh 11.2µM
COc1ccc(CNCCN2CCCC2)cc1	none
CCCOc1ccc(CN2C[C@@H](CO)[C@H](c3ccccn3)C2)cc1	Pf Dd2 inh 2.8µM
OCC1(Cc2ccccc2C(F)(F)F)CCNCC1	none
OC[C@@H]1O[C@H](CNC2CCOCC2)[C@H](N2CCOCC2)[C@@H]1O	none
COc1ccccc1CNC(=O)c1ccc2c(c1)CCN2S(=O)(=O)c1ccccc1	none
O=C1c2c(nc(COc3ccccc3)n2Cc2ccccc2)NCCN1Cc1ccccc1	none
Cc1c(C(=O)O)sc2ncnc(NCC3(O)CCCCC3)c12	none
NC(=O)[C@H](CC1CCCCC1)NC(=O)[C@H]1CN(C(=O)C2CCNCC2)CCN1C(=O)c1cccs1	none
CN1CCN(Cc2ccc(Nc3cnc4ccc(-c5ccccc5)nn34)cc2)CC1	Pf Dd2 inh 2.2µM
Cc1cccc2nnc(N3CCN(C(=O)c4ccco4)CC3)n12	none
CC(C)n1nc(OC(C)(C)C(=O)NCCc2ccccn2)c2cc(CN3CCOCC3)ccc21	none
Cn1cccc1CN1CCC2(C1)C(=NC1CCCC1)NC(=O)N2c1cc(F)cc(F)c1 (configuration not stated)	Pf Dd2 inh 8.91µM
Cc1ncc(S(C)(=O)=O)c(NCCCNc2cccnc2)n1	none
COc1ccc(-c2cc(C(F)(F)F)nc(SCC(=O)N3CCCCC3C)n2)cc1OC (configuration not stated)	none
CCN1CCN(C(=O)Cn2ncc3c4ccccc4n(Cc4ccccc4F)c3c2=O)CC1	Pf Dd2 inh 11.2µM
Fc1ccc(-c2cc(CC3(NCc4cccnc4)COC3)no2)cc1	none
Cc1cccc(N2CCN(c3nc4ccccc4c(=O)n3-c3ccc(Cl)cc3)CC2)c1C	none
CCOC(=O)c1[nH]c(C)c(CCC(=O)N2CCN(c3cccc(C)c3C)CC2)c1C	Pf Dd2 inh 0.35µM
CNC(=O)[C@@H]1C[C@@H](n2cc(C(C)(C)NC(=O)c3cccc(Cl)c3)nn2)CN1	none
CN1CCC(C(=O)N2C3CCC2CN(Cc2cccnc2)C3)CC1	none
COc1ccc(Nc2cnc3ccc(-c4ccccc4)nn23)cc1	Pf Dd2 inh 5.6µM
COc1ccc(S(=O)(=O)N2CCc3c(C(=O)NCc4ccccn4)cccc32)cc1	none
O=C(CN1CCCc2nc(C3CC3)ncc2C1=O)N1CCc2ccccc2C1	none
O=C(NC1CCCC1)N1CCC2(CC1)CC(N(C(=O)c1ccccc1)C1CC1)CCO2 (configuration not stated)	none
CC(C)(C)OC(=O)N1CCC(c2c(C(=O)NC3CCN(Cc4ccccc4)CC3)cnn2-c2ccc(F)cc2F)CC1	Pf Dd2 inh 11.2µM
CC1=C[C@@H](CNC(=O)CC(C)(C)CC(=O)O)[C@H](C(C)C)C[C@H]1Cc1nc2ccccc2[nH]1	none
COc1ccc(Cn2c(C3CCN(C(=O)c4ccccc4)CC3)n[nH]c2=O)cc1	none
O=C(NCCOc1ccccc1)c1nc2c(o1)CCN(Cc1cccc(F)c1)CC2	none
COCCc1nn2c(=O)cc(COC(=O)c3cccs3)nc2s1	none
CCOc1ccc(CCNC(=O)c2cc3c(=O)n(CC)c4ccccc4c3s2)cc1OCC	none
CN1CCC(OC2CCN(C(=O)C3CC3)CC2)CC1	none
CC(=O)N1Cc2ccccc2CC2(CCN(Cc3cccnc3)C2)C1 (configuration not stated)	none
COCC1CN(C(C)=O)CC12CCN(C(=O)CC1=CCCCC1)CC2 (configuration not stated)	none
O=C(CCc1cc2n(n1)CCCNC2)Nc1ccc(-n2cncn2)cc1	none
O=C(N[C@H]1CCN2C(=O)c3cc(-c4ccccc4)ccc3NC(=O)[C@H]12)c1cnccn1	Pf Dd2 inh 11µM
Cc1ccc(-n2c(=O)c3cccnc3n2CC(=O)Nc2ccc(C)cc2Cl)cc1	none
CCOc1ccc(S(=O)(=O)N2CCCN(C(=O)C3CC3)c3ccccc32)cc1	none
O=C(CSc1nc2c(oc3ccccc32)c(=O)n1-c1ccccc1F)Nc1ccccc1	none
COc1ccc(-c2cn3c(n2)sc2cc(C(=O)Nc4c(C)cccc4C)ccc23)cc1	none
O=c1c(N2CCc3ccccc3C2)csc2ccccc12	none
CC(C)C[C@@H]1N[C@H](C(=O)NC2CCC2)Cc2cn(Cc3ccccn3)c3cccc1c23	Pf Dd2 inh 11µM
Cc1cc2nc(CO[C@H]3CN(C)C[C@H]3F)[nH]c2cc1C	none
Cc1noc2c(NCCN3CCOCC3)cc(-c3ccc(Cl)cc3)nc12	none
Cn1ccnc1CN1CCOC[C@H]1c1ncc(-c2cccc(Cl)c2)[nH]1	Pf Dd2 inh 5µM
CN1CCC(C(=O)N[C@@H]2CN(c3ncccn3)C[C@H]2CO)CC1	none
CN(C)C(=O)c1ccc(-c2ncc3c(n2)OCCN(Cc2ccccc2)C3=O)cc1	Pf Dd2 inh 2.2µM
Fc1cccc(-n2cc(CN3CCCC4(CCOC4)C3)cn2)c1 (configuration not stated)	none
O=C1N(Cc2ccc(F)cc2)C[C@H]2CN(Cc3ccc(C(F)(F)F)cc3)CCN12	none
Cc1cc(NC(=O)CSc2nc3c([nH]c4ccccc43)c(=O)n2-c2ccccc2F)no1	Pf Dd2 inh 10µM
CCOc1ccc(NC(=O)Cn2c(C)cc3nc4n(c(=O)c32)CCCCC4)cc1	none
COc1ccccc1C(=O)N1CC(Oc2ccc(F)c(F)c2)C1	none
COc1ccc(NC(=O)CSc2nc(-c3ccccc3)nc3cc(=O)[nH]n23)cc1	none
COCC(=O)NC1CCC12CCN(C(=O)c1ccc(C#N)cc1)CC2 (configuration not stated)	none
COC[C@H]1CCCN1Cc1nc(C2(O)CCN(Cc3ccc(OC)cc3)CC2)cs1	none
Cc1ccc(NC(=O)C2CCN(c3nnc(C)c4c(C)n(-c5ccccc5)nc34)CC2)c(Cl)c1	none
CCN(CC)c1cc(CCC(=O)NCCOC)ccn1	none
Cc1ccc2c(CC(=O)Nc3cccc(C(F)(F)F)c3)coc2c1	none
Cc1cc(C(=O)N2CCCN(C)c3ccccc32)nn1C	none
COc1ccccc1CN1COc2ccc3c(oc(=O)c4ccccc43)c2C1	Pf Dd2 inh 0.56µM
CCNC(=O)C1CCN(C(=O)c2ccc3nc(-c4ccccc4)cn3c2)C1 (configuration not stated)	none
CC(=O)N1CCC(C(=O)NC2CCN(c3cc(-c4ccccc4)[nH]n3)CC2)CC1	none
